From PubChem BioAssay AID1159580 (chemical genetic matrix, 2015)
The whole screen tested about 5,500 compounds, of which about 2,000 (36%) were called active. Roughly 18% stayed inconclusive and do not appear here. Rule as the data show it: active = normalized growth mostly below about 0.91 (no sharp cut-off); inconclusive = no clear call, values can overlap the other calls; inactive = mostly above about 0.92. This is one part of the list.

Test: chemical genetic growth profiling, strain panel (AID 1159580);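 also: tested at 20 µM; growth read once vehicle control cultures reached saturation at 30 °C; 1 = growth at the plate median or of vehicle wells; lower values mean less growth of the strain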
Details: S. cerevisiae deletion strains, growth OD

Measured: normalized growth

COC(=O)C/C(N)=C(\C#N)C(=O)OC
inactive: locus YAL013W, strain DEP1, active compounds read low 1 | locus YBR229C, strain ROT2, active compounds read low 0.984 | locus YCL061C, strain MRC1, active compounds read low 1.02 | locus YDL101C, strain DUN1, active compounds read low 1.03 | locus YDR150W, strain NUM1, active compounds read low 1.01 | locus YEL061C, strain CIN8, active compounds read low 0.994 | locus YGR078C, strain PAC10, active compounds read low 1.05 | locus YHR030C, strain SLT2, active compounds read low 1.08 | locus YHR087W, strain rtc3, active compounds read low 0.944 | locus YJL187C, strain SWE1, active compounds read low 1.02 | locus YJR043C, strain POL32, active compounds read low 1.02 | locus YJR075W, strain HOC1, active compounds read low 1.01 | locus YKL190W, strain CNB1, active compounds read low 0.986 | locus YLR039C, strain RIC1, active compounds read low 0.993 | locus YLR058C, strain SHM2 (second series), active compounds read low 0.983 | locus YLR085C, strain ARP6, active compounds read low 0.995 | locus YLR262C, strain YPT6, active compounds read low 0.982 | locus YML094W, strain GIM5, active compounds read low 0.982 | locus YMR219W, strain ESC1, active compounds read low 0.982 | locus YMR263W, strain SAP30, active compounds read low 1.02 | locus YNL153C, strain GIM3, active compounds read low 1.04 | locus YNL298W, strain CLA4 (second series), active compounds read low 0.999 | locus YNL322C, strain KRE1, active compounds read low 1.01 | locus YNR030W, strain Alg12, active compounds read low 1.03 | locus YPL055C, strain LGE1, active compounds read low 0.975 | locus YPL241C, strain CIN2, active compounds read low 1.01 | locus YPR135W, strain CTF4, active compounds read low 1.08
